Laboratory results from PubChem BioAssay (NCI).
“And” between values parts separate entries of the source, which are not always exact repeats. Equal values may be shown once. This is part of a sample that, as a whole, favours compounds with a hit. Of some 83,000 tested, about 20% had one in any assay.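 A percent growth of 40 corresponds to 60% growth inhibition; 0 means no net growth; -100 means all cells died. Active threshold: below 10.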 The source made the active and inactive calls.

What follows are compounds tested on HL-60(TB) leukemia (assay: NCI-60 one-dose screen, 48 h (100 = growth as untreated, 0 = no growth, -100 = all killed)). Details: 10 µM unless noted.

Compound	growth
O=C(N/N=C/c1ccccc1O)C(O)(c1ccccc1)c1ccccc1	35% (inactive)
Cc1ccc(-c2noc(CC(=O)c3ccc([N+](=O)[O-])cc3)n2)cc1	65.2% (inactive)
CN(C)c1ccc(/C=N/NC(=O)COc2cc(=O)n(C)c3ccccc23)cc1	98.5% (inactive)
O=C(O)CC1Sc2ccccc2NC1=O (centres undefined)	115% (inactive)
COc1ccc(/C(=N/O)c2cc(F)c(F)c(OC)c2F)cc1O	-5.23% (active)
COc1ccc(-c2conc2-n2nc(-c3ccccc3)nc2-c2ccccc2)cc1	99.3% (inactive)
COc1cc(OC)cc(C2=C3CC[C@@H]4[C@H](CC[C@]5(C)C(=O)CC[C@@H]45)C3=CC3C(O)c4cccnc4N4C(=O)COC234)c1 (some centres undefined)	98% (inactive)
N#Cc1c(-c2ccc(F)cc2)nc(N=Nc2c(O)[nH]c3ccc(Cl)cc23)nc1N1CCOCC1	73.3% (inactive)
CCCCCCCCCCCCSC(=NC)NC	-37.6% (active) and 38.4% (inactive)
COC(=O)CCC(=O)c1ccccc1	94.7% (inactive)
COc1ccc(C(=O)c2nc3ccccc3n2CC(=O)c2ccc(Cl)cc2)cc1	-13.2% (active)
O=C(Cn1c(=O)sc2ccccc21)NNS(=O)(=O)c1ccccc1[N+](=O)[O-]	94.9% (inactive)
COCCNC(C(=O)c1ccccc1)c1ccccc1 (centres undefined)	103% (inactive)
C=CCSc1nnc(NC(=O)CCl)s1	91.5% (inactive)
Cc1nc2cc(NC(=O)CN3CCN(CCN4C(=O)c5cccc6cccc(c56)C4=O)CC3)ccc2s1	63.9% (inactive)
[2H]c1nc(Nc2ncc3cc(C(=O)N(C)C)n(C4CCCC4)c3n2)c([2H])c([2H])c1N1C([2H])([2H])C([2H])([2H])NC([2H])([2H])C1([2H])[2H]	14.6% (inactive)
Cc1cc2c([nH]1)CSc1cc(S(=O)(=O)c3ccccc3)c(=O)[nH]c1-2	27.7% [100 µM] (inactive)
O=C1c2ccccc2C(=O)c2c1oc1c2c(=O)[nH]c2ccc(Cl)cc21	94.5% (inactive)
O=[N+]([O-])c1cnc(Sc2ccncn2)c([N+](=O)[O-])c1	11.3% (inactive)
COc1cccc2cc(-c3cc4ccccc4[nH]3)c(=NC(=O)c3ccc(Cl)cc3)oc12	72.1% (inactive)
COc1cnc2c(c1)C(=O)c1c-2n(CCCNCCO)c(=O)c2ccncc12	16.1% (inactive)
Cc1ccc2nc(C)c(-c3nnc(SCc4ccc(C#N)cc4)o3)n2c1	111% (inactive)
Clc1nc(Cl)c2ncn(C/C=C/Cn3cnc4c(Cl)nc(Cl)nc43)c2n1	-2.68% (active)
Cc1cc(N(CCCNc2ccnc3cc(Cl)ccc23)Cc2ccc3c(c2)OCO3)nc(N2CCOCC2)n1	-69.7% (active)
Nc1c(S(=O)(=O)O)cc(Br)c2c1C(=O)c1ccccc1C2=O	103% (inactive) and 91% (inactive)
C=C1NC(=O)C(C(C)CC)NC(=O)C2CSCC(NC(=O)CCC(=O)O)C(=O)NC(Cc3ccccc3)C(=O)NC(C)C(=O)NC(CC(C)CC)C(=O)NC(C(=O)NC(Cc3ccccc3)C(=O)N3CCCC3C(=O)N2)C(C)OC(=O)C(CO)NC(=O)C(C(O)COC)N(C)C(=O)C(C(C)C)NC(=O)C(CC(C)CC)NC1=O (centres undefined)	-26.8% [6 µM] (active)
CS(=O)(=O)Nc1ccc(Nc2c3ccccc3nc3cc([N+](=O)[O-])ccc23)cc1	-8.01% (active)
O=C(NC(=O)c1ccc(F)c(Cl)c1)NC1CC1	88.3% (inactive) and 89% (inactive)
CC(C)C/C=C/C=C/C(=O)N[C@@H](CC(N)=O)C(=O)N[C@@H]1C(=O)N[C@H](c2ccc(O)cc2)C(=O)N[C@H](CCCN)C(=O)N[C@H]([C@@H](C)O)C(=O)N[C@H](c2ccc(O)cc2)C(=O)N[C@H](c2ccc(O)cc2)C(=O)N[C@H]([C@H](C)O)C(=O)N[C@H](Cc2ccccc2)C(=O)N[C@H](CCCN)C(=O)N[C@H](c2ccc(O[C@H]3O[C@@H](CO)[C@@H](O)[C@@H](O)[C@H]3O[C@@H]3O[C@H](CO)[C@H](O)[C@H](O)[C@@H]3O)cc2)C(=O)N[C@H]([C@H](C)O)C(=O)N[C@H](c2ccc(O)cc2)C(=O)NCC(=O)N[C@H](CC(C)C)C(=O)N[C@H](C)C(=O)N[C@H](c2ccc(O)c(Cl)c2)C(=O)O[C@@H]1C(N)=O	72.1% (inactive)
